# In PubChem BioAssay (NCI):
# This is part of a sample that, as a whole, favours compounds with a hit. Of some 83,000 tested, about 20% had one in any assay.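 For each line, cells grew in 96-well plates with the test compound present at a single concentration for 48 hours.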 A number with no mark means an inactive call. Calls of active or inactive are those of the source. Rule for the calls: active = growth percent below 10; inactive = the rest.
# Tests used:
# Assay in all cases: NCI-60 one-dose screen, 48 h (100 = growth as untreated, 0 = no growth, -100 = all killed)
# Settings in all cases: 10 µM unless noted
# T-47D breast = test system: T-47D breast
# BT-549 breast = test system: BT-549 breast
# MDA-MB-435 melanoma = test system: MDA-MB-435 melanoma
# SW-620 colon = test system: SW-620 colon
# MCF7 breast = test system: MCF7 breast
# HCT-116 colon = test system: HCT-116 colon
# HCC-2998 colon = test system: HCC-2998 colon
# KM12 colon = test system: KM12 colon
# MDA-MB-468 breast = test system: MDA-MB-468 breast
Structure (SMILES),growth (T-47D breast),growth (BT-549 breast),growth (MDA-MB-435 melanoma),growth (SW-620 colon),growth (MCF7 breast),growth (HCT-116 colon),growth (HCC-2998 colon),growth (KM12 colon),growth (MDA-MB-468 breast)
COc1ccc(-c2cc(C(=O)N=Nc3c(O)[nH]c4ccc(Cl)cc34)c3ccccc3n2)cc1OC,106%,113%,119%,103%,87.8%,101%,109%,101%,98.9%
COc1ccc(NC(=O)Cn2c(/C=C/c3cccc(Br)c3)nc3ccccc3c2=O)cc1,-16.6% (active),56.1%,67%,32.2%,34.2%,26.2%,84.5%,87.7%,77.6%
O=C(c1ccc(O)cc1)C1[C@H](c2ccc(Cl)cc2)[C@@H](c2ccccc2)NC12C(=O)Nc1ccccc12 (stereo not given in full),11.7%,-50.7% (active),-34% (active),-12.7% (active),-6.29% (active),-76.8% (active),-61.1% (active),-13.7% (active),-45.2% (active)
COc1ccc(SC2c3cc(OC)ccc3Oc3nc(N)c(C#N)c(N)c32)cc1 (stereo not given),77.4%,24.5%,87.5%,69.5%,49.2%,78%,117%,61.2%,98.6%
COc1cc(C2CC(c3ccc(Cl)cc3)=Nc3c(N)nc(N)nc3N2)ccc1Oc1nc(Nc2ccc(F)cc2)nc(N(C)C)n1 (stereo not given),71.3%,62.4%,44%,35.5%,2.22% (active),-5.37% (active),-3.35% (active),32%,-22.4% (active)
Cc1ccc(C2CC(c3ccc(NC(=S)Nc4ccccc4)cc3)=NN2c2ccc(S(N)(=O)=O)cc2)cc1 (stereo not given),24.5%,-10% (active),23.6%,19.8%,2.64% (active),10.1%,-16.9% (active),2.95% (active),9.79% (active)
CC(C)(C)C(=O)c1c2c(c3ccc4c5ccccc5ccc4n13)C(=O)c1ccccc1C2=O,95.6%,101%,103%,102%,75%,90.7%,112%,94.4%,98.7%
CCC1(OC(=O)c2ccccc2SSCCOC(=O)CCCCC2SCC3NC(=O)NC32)C(=O)OCc2c1cc1n(c2=O)Cc2cc3ccccc3nc2-1 (stereo not given),33.7%,49.4%,70.1%,51.5%,26.5%,53.8%,78.7%,79%,-12.1% (active)
CN1CCN(C(=O)Oc2cc3c(c4ccccc24)[C@H](CCl)CN3C(=O)c2cc3cc(OCCCN4CCC4)ccc3[nH]2)[C@@H]2CSSC[C@H]21,-5.44% (active),-49.8% (active),-36.2% (active),4.87% (active),-63.4% (active),1.54% (active),-83.3% (active),-40.5% (active),-72.1% (active)
Cc1ccc(N=Nc2c(N)nn3c(-c4cc5cc(Br)ccc5oc4=O)ccnc23)cc1,56.4%,53%,113%,107%,51.1%,44.5%,87.1%,72.4%,73.5%
Cc1ccc(C(=O)Nc2cc(-n3ccnc3)cc(C(F)(F)F)c2)cc1-n1cc(-c2cnc3cccnn23)nn1,113%,247%,63.4%,81.9%,101%,55.1%,86.3%,80.1%,121%
CC[C@]12C=CCN3CC[C@@]4(c5ccc(OC)cc5N(C)[C@H]4[C@@](O)(C(=O)OC)[C@@H]1OC(=O)CCC[P+](c1ccc(OC)cc1)(c1ccc(OC)cc1)c1ccc(OC)cc1)[C@@H]32,-61.4% (active),-96.6% (active),-76.9% (active),-82.4% (active),-83% (active),-68.8% (active),-89.7% (active),-65.3% (active),-92.1% (active)
Nc1nn2c(-c3cc4cc(Br)ccc4oc3=O)ccnc2c1N=Nc1ccccc1,29.6%,-45.3% (active),71.2%,50.7%,20%,3.34% (active),30.2%,26.1%,46.2%
C[C@@H]1CN(c2ccc3ncc(C#Cc4cncc(C(=O)Nc5ccc(CN6CCN(C)CC6)c(C(F)(F)F)c5)c4)n3n2)C[C@@H](C)O1,-62.6% (active),-75.4% (active),-96.4% (active),-84.2% (active),-93.1% (active),-23.5% (active),-97% (active),-66.6% (active),-95.1% (active)
CC1=C(C(=O)OCc2ccccc2)C(c2ccc(N(C)C)cc2)n2c(nc3ccccc32)N1 (stereo not given),84.6%,82.8%,29.4%,103%,65.2%,87.7%,90.8%,73.4%,69.8%
CNS(=O)(=O)N1CCc2c(Br)c3c(c(OC)c2C1CCc1ccccc1)OCO3 (stereo not given),6.69% (active),-68.8% (active),-67.9% (active),8.53% (active),-22.3% (active),-16.8% (active),-12.7% (active),2.02% (active),-63.1% (active)
O=C1Nc2cc(-c3ccc(NS(=O)(=O)c4ccc(C(F)(F)F)cc4)cc3)ccc2/C1=C/c1ccc[nH]1,18.1%,-8.7% (active),9.69% (active),33.3%,0.78% (active),2.8% (active),30.5%,20.8%,-26.2% (active)
O=C(N=Nc1c(O)[nH]c2ccc(Br)cc12)c1ccc2nc(-c3ccc(Cl)cc3)[nH]c2c1,-30.7% (active),7.28% (active),-62.4% (active),-37.2% (active),-22.9% (active),8.39% (active),-66.8% (active),22.4%,-87.7% (active)
O=C(Nc1nc2ccc([N+](=O)[O-])cc2s1)Nc1ccc(Cl)cc1Cl,20.7%,65.3%,60.3%,75.9%,36%,22.5%,69.4%,60.2%,29.1%
CN1C(=O)C2(C(C#N)=C(c3ccc(Cl)cc3)Nc3c2c(-c2ccccc2)nn3-c2ccccc2)c2ccccc21 (stereo not given),84.6%,93.8%,97.1%,106%,73.8%,73.8%,87%,94.9%,95.4%
COc1ccc(N=Nc2c(N)nn3c(-c4ccc5c(c4)C=S=C5)ccnc23)cc1,3.67% (active),19.9%,83.8%,65.5%,31.1%,20.1%,48%,42.5%,16.6%
C=CCSc1nnc(-c2c(C)nc3sccn23)o1,79.4%,65.2%,101%,97%,70.8%,94%,110%,101%,5.74% (active)
OC(c1ccccc1)(c1ccccc1)C1CCN(c2ccc3nnc(Cl)n3n2)CC1,9.47% (active),2.56% (active),42.1%,56.6%,10.9%,22.6%,55.2%,30.9%,30.4%
COc1c2c(cc3c1C(CCc1ccccc1)N(C)CC3)OCO2 (stereo not given),-22.3% (active),-28.8% (active),5.73% (active),1.49% (active),-34.4% (active),3.07% (active),-31.5% (active),-28.3% (active),-61.8% (active)
COc1ccc(NC(=O)NN2C(=O)c3ccccc3N(C)C2c2ccc(OC)cc2)cc1 (stereo not given),97.1%,29.9%,103%,100%,94.9%,59.4%,113%,101%,102%
